The % Inhibition is the change of the read-out against control, counted positive when it falls.

Molecules are shown by their SMILES. About 3,200 (25%) of roughly 13,000 compounds showed an effect of 50% or more. This is one part of the list.

The text below walks through data of PMC4552634, “A New Set of Chemical Starting Points with Plasmodium falciparum Transmission-Blocking Potential for Antimalarial Drug Discovery” (PLoS ONE, 2015).

This experiment relates to P. falciparum stage V gametocytes. Also noted: BacTiter-Glo ATP luminescence viability of purified stage V gametocytes in 384-well plates, per cent inhibition versus DMSO. Conditions: 48 h, 5 µM; inhibitor.
On to `O=S1(=O)NCc2ccc(Nc3nccc(Nc4ccc5c(cnn5Cc5ccccc5)c4)n3)cc21` [TCMDC-138840], for which the “% Inhibition” value worked out at -68.79%.
Next, `Cc1[nH]c(C)c(-c2ccc(OCCn3cnc(Cl)c3Cl)cc2)c(=O)c1Br` [TCMDC-134570]: -18.53%.
As for `COc1ccc2nccc(NN=Cc3cccc(C)n3)c2c1` [TCMDC-142034], the “% Inhibition” value is given as -10.1%.
For `CN(C)CCNCc1cccc(-c2ccc3c(Nc4ccc(Oc5ccccn5)cc4)ccnc3c2)c1` [TCMDC-138493], the “% Inhibition” value is reported as 98.43%.
Next, `O=C(/C=C/c1cccc(Cl)c1)NCCCCCN1CCC(c2c[nH]c3ccccc23)CC1` [TCMDC-139211]: 97.27%; `Cc1ccc(C)c(CN2CCC(CNC(=O)c3cc4ccc5cccnc5c4[nH]3)CC2)c1` [TCMDC-125280]: 17.56%; `CCc1cc2c(=O)c(-c3nc(C)cs3)c([C@H](N)Cc3ccc(O)cc3)oc2cc1O` [TCMDC-124111]: 0.6377%.
For the molecule `Cc1ccc2c(c1)C1(CC(=O)N(CCc3scnc3C)C1=O)C(=O)N2Cc1ccccc1` (stereo not drawn) [TCMDC-136702], the “% Inhibition” value came out at 3.881%.
On to `CC(C)c1ccc(CN2CCC(CNC(=O)c3cc(-c4cccc(Cl)c4)cs3)C2)cc1` (stereo not shown) [TCMDC-134438], for which the “% Inhibition” value is recorded as 95.05%.
For `O=C(NC(NC(=S)Nc1ccc([N+](=O)[O-])cc1)C(Cl)(Cl)Cl)c1cccc(Cl)c1` (stereo not shown) [TCMDC-124130], the “% Inhibition” value is listed as -46.64%.
As to `CN1C(C)(C)CC(NC(=O)c2ccc(-c3nc4ccc(Cl)cc4[nH]3)cc2)CC1(C)C` [TCMDC-139262], the “% Inhibition” value was -8.23%.
On to `N#Cc1cccc(-c2cccc(C(=O)NC3CCC(CCN4CCc5ccc(C#N)cc5CC4)CC3)c2)c1` (stereo not drawn) [TCMDC-139681], for which the “% Inhibition” value amounted to -20.07%.
In the case of `COc1ccc(-c2nc3ccc(C)nc3nc2-c2ccc(OC)cc2)cc1` [TCMDC-142014], the “% Inhibition” value was 17.71%.
As for `CC(C)n1c(CC2CCN(CC3CCN(C(=O)/C=C/c4ccc(Cl)c(Cl)c4)CC3)CC2)nc2ccccc21` [TCMDC-140372], the “% Inhibition” value is 82.38%.
On to `Cc1cc(Nc2nc(NCc3cccnc3)nc3ccccc23)n[nH]1` [TCMDC-135161], for which the “% Inhibition” value is 33.23%.
The result for `C=C[C@H]1CN2CC[C@@H]1C[C@H]2[C@H](O)c1cc(-c2ccc(F)cc2)nc2ccc(OC)cc12` [TCMDC-141374] reads 31.93%; that for `O=c1ccc(-c2nc3cc(Cl)c(Cl)cc3n2Cc2ccc(Cl)cc2Cl)c[nH]1` [TCMDC-124041], 6.921%; that for `c1ccn2c(Sc3ncnc4sccc34)ncc2c1` [TCMDC-124602], 29.96%.
Regarding `CN(c1cc(NC(=O)c2ccc(F)cc2)ccn1)C1CCN(Cc2cccc(F)c2)CC1` [TCMDC-135019], the “% Inhibition” value was 38.57%.
As for `O=C(O)C(F)(F)F.O=C1CCCN1CCCNCc1cccc(-c2cccc(-c3nc4cc(C(F)(F)F)ccc4[nH]3)c2)c1` [TCMDC-132754], the “% Inhibition” value was -20.15%.
Turning to `CCOc1ccc(OCCCON2C(N)=NC(N)=NC2(C)C)cc1` [TCMDC-131735], the “% Inhibition” value is listed as -0.1444%.
On to `COc1ccc(Nc2nc(NN=Cc3cc(Cl)ccc3O)nc(Nc3ccccc3)n2)cc1` [TCMDC-124115], for which the “% Inhibition” value is recorded as 59.23%.
Regarding `COc1ccc2nc(N=C3NC4(c5ccccc5)NC(=Nc5nc6ccc(OC)cc6[nH]5)NC4(c4ccccc4)N3)[nH]c2c1` (stereo not shown) [TCMDC-139632], the “% Inhibition” value was -5.623%.
`Nc1cccc(CNCc2ccc(-c3cccc(-c4nc5ccccc5[nH]4)c3)cc2)c1.O=C(O)C(F)(F)F` [TCMDC-132924]: the “% Inhibition” value came to -75.75%.
Take `CC1CCCCN1Cc1cccc(-c2c[nH]c3nc(NC4CCCC4)ncc23)c1` (stereo not drawn) [TCMDC-133776]: the “% Inhibition” value is reported as -28.36%.
`CC(Cc1ccc(OCCN2CCN(c3ccccc3)CC2)cc1)NCC(O)c1cccc(Cl)c1F` (stereo not shown) [TCMDC-131531]: the “% Inhibition” value was 24.37%.
Turning to `O=C(Cc1cnc[nH]1)Nc1ccc(-c2cccc(-c3nc4ccc(F)cc4[nH]3)c2)cc1` [TCMDC-136941], the “% Inhibition” value is 11.61%.
Take `Cc1ccc(NC(=O)c2ccc3ncccc3c2)cc1OC1CCN(Cc2ccc(F)cc2)C1` (stereo not shown) [TCMDC-133759]: the “% Inhibition” value is listed as -2.086%.
Take `O=C(c1cccc(Br)c1)N1CCN(c2ccc([N+](=O)[O-])c(NC3CC3)c2)CC1` [TCMDC-123536]: the “% Inhibition” value came out at 60.19%.
For `CCN(CC)CCON=Cc1cc(C)c2[nH]c3ccc(OCc4ccccc4)cc3c2c1C` [TCMDC-132058], the “% Inhibition” value was -17.27%.
The result for `CCCCN(CCCC)CCCN(CCCN(CCCC)CCCC)c1cc(C)nc(Nc2ccc3cc(Br)ccc3c2)n1` [TCMDC-138005] reads 117%; that for `Cc1cccc2[nH]c(-c3cccc(-c4ccc(NC(=O)Cc5ccon5)cc4)c3)nc12` [TCMDC-136906], -38.48%.
`COc1cc(C)cc(CN2CCC(Cc3ccccc3)CC2)c1O` [TCMDC-124540]: the “% Inhibition” value was -75.55%.
Next, `CC1(C(=O)Nc2ccc([N+](=O)[O-])cc2O)CC2c3ccccc3C1c1ccccc12` (stereo not drawn) [TCMDC-124076]: -1.633%; `O=C(Cc1ccc(Cl)cc1)Nc1cc(Cl)ccc1Cn1cnc(N2CCNCC2)cc1=O` [TCMDC-134317]: -8.964%; `Cn1ncc2ccc(Nc3nccc(-c4ccc5c(c4)c(N)nn5C)n3)cc21` [TCMDC-137049]: 80.69%.
In the case of `COc1ccc2nccc(NCC3(O)CCC(NCc4cc5c(cn4)OCCO5)CC3)c2n1` (stereo not shown) [TCMDC-134312], the “% Inhibition” value is listed as -33.45%.
Turning to `COc1ccc(-c2cccc(NC(=O)c3ccc(C#N)cc3)c2)cc1CN1CCCN(C)CC1` [TCMDC-132609], the “% Inhibition” value was -22.05%.
Take `COc1ccc(Cn2ncc3c4c(N)nc(N)nc4ccc32)cc1OC` [TCMDC-131934]: the “% Inhibition” value amounted to 49.54%.
With `CN(Cc1ccccc1)C1CCCN(c2cc(NC(=O)c3cccs3)ccn2)C1` (stereo not drawn) [TCMDC-135007], the “% Inhibition” value came to -39.99%.
`COc1cc(NC(=O)NC(CCN2CCC3(CCc4ccccc43)CC2)c2ccc(Cl)c(Cl)c2)cc(OC)c1OC` (stereo not shown) [TCMDC-141765]: the “% Inhibition” value turned out to be -19.84%.
Consider `CC(C)C[C@H](NC(=O)c1ccc(OCCN2CCOCC2)cc1)C(=O)NC(/C=N/N1CCCC1=O)C(C)C` (stereo partly shown) [TCMDC-136276], for which the “% Inhibition” value is reported as 20.05%.
`Cc1c(C(=O)C2CC2CN2CCC(N3CCCC3)CC2)sc2ccccc12` (stereo not shown) [TCMDC-132577]: the “% Inhibition” value worked out at 31.52%.
`CCc1ccccc1OCCCON1C(N)=NC(N)=NC1(C)C` [TCMDC-131305]: the “% Inhibition” value was 3.059%.
Next, `O=C(C=Cc1cn(-c2ccccc2)nc1-c1ccccc1)N1CCN(c2ccncc2)CC1` [TCMDC-125256]: 13.7%; `Cc1ccccc1C1CCN(C2CCC(NC(=O)/C=C/c3cccc(Cl)c3)CC2)CC1` (stereo not shown) [TCMDC-133508]: -91.25%; `CCCCN1CCN(Cc2cccc(NC(=O)c3ccc(Cl)c(Cl)c3)c2)CC1` [TCMDC-134615]: -27.06%.
As to `CCN1CCN(Cc2c(O)ccc3c(=O)c(Oc4cc(C)cc(C)c4)c(C(F)(F)F)oc23)CC1` [TCMDC-125696], the “% Inhibition” value was 11.78%.
`COCCn1ccc2c3c(N)nc(N)nc3ccc21` [TCMDC-137263]: the “% Inhibition” value was 12.7%.
For the molecule `O=C(/C=C/c1cc([N+](=O)[O-])ccc1Cl)NC1CCC(CN2CCC(c3c[nH]c4ccccc34)CC2)CC1` (stereo not shown) [TCMDC-139907], the “% Inhibition” value turned out to be -55.07%.
For `COc1ccc2nccc([C@@H](O)CN3CCC(NCc4ccc5c(c4)NC(=O)C(C)S5)CC3)c2c1` (stereo partly drawn) [TCMDC-141222], the “% Inhibition” value amounted to 79.58%.
Turning to `CN(C(=O)Nc1ccc(F)cc1)C1CCN(CCCCCNC(=O)/C=C/c2ccc(Cl)c(Cl)c2)CC1` [TCMDC-139492], the “% Inhibition” value is on record as -6.373%.
Take `Cc1noc(C)c1C(=O)N1CCCC(c2[nH]c3c(C)cccc3c2-c2ccncc2)C1` (stereo not shown) [TCMDC-125361]: the “% Inhibition” value worked out at 56.42%.
For `C=C(C)C1CC=C(CN2CCC(N3CCc4cc(NC(=O)c5cc(C)on5)ccc43)C2)CC1` (stereo not drawn) [TCMDC-135089], the “% Inhibition” value stood at 10.83%.
As to `CCOc1cc(Cc2cnc(N)nc2N)ccc1OC` [TCMDC-137931], the “% Inhibition” value was 24.72%.
For `COc1nc2c(CCN3CCC(NCc4ccc5c(c4)NC(=O)CO5)CC3)c(Cl)cnc2cc1F` [TCMDC-135767], the “% Inhibition” value is on record as 23.61%.
For the molecule `COc1cc(F)c2nccc([C@@H](O)CN3CCC(NCc4ccc5c(n4)NC(=O)CS5)C(F)C3)c2c1` (stereo partly drawn) [TCMDC-141805], the “% Inhibition” value is reported as -13.4%.
The result for `COc1ccc(-c2ccc(CNCc3ccsc3)cc2)cc1S(=O)(=O)NCCN1CCCC1` [TCMDC-132283] reads 107.3%.
For `CNC(=S)NN=C(C)c1ccccn1` [TCMDC-123475], the “% Inhibition” value amounted to 90.46%.
Consider `COc1ccc(C2C(C(=O)OC3CCCCC3)=C(C)NC3=C2C(=O)CCC3)cc1Br` (stereo not shown) [TCMDC-125070], for which the “% Inhibition” value is listed as -15.5%.
On to `Fc1ccc2[nH]c(-c3ccc(-c4ccc(CN5CCC(CCN6CCCCC6)CC5)cc4)s3)nc2c1` [TCMDC-133932], for which the “% Inhibition” value stood at 102.4%.
In the case of `c1ccc(C(c2ccccc2)N2CCN(C(c3cccnc3)c3nnnn3C3CCCC3)CC2)cc1` (stereo not shown) [TCMDC-123571], the “% Inhibition” value is recorded as -4.144%.
Regarding `Cc1ccc(Cn2cnc3cc(C(=O)Nc4ccc(-c5ccc(CN(C)C)cc5)cc4)ccc3c2=O)o1` [TCMDC-132364], the “% Inhibition” value is reported as 111.6%.
The result for `CCCn1c(SCC(=O)Nc2cc(C(F)(F)F)ccc2Cl)n[nH]c1=O` [TCMDC-123566] reads -8.395%.
The result for `CCC(C)(C)C1CCc2nc(N)nc(N)c2C1` (stereo not shown) [TCMDC-137870] reads -20.62%; that for `O=C(NCC1CCCCC1)c1cc(=O)c2ccccc2o1` [TCMDC-123621], 8.117%; that for `COc1ccccc1N1CCN(CCCCNC(=O)c2ccc(NC(=O)c3ccc(C(F)(F)F)cc3)cc2)CC1` [TCMDC-138110], -20.18%.
